Shown are actives, neighbours in structure and some others; about 12% of the full set was active somewhere.
Sfp inh: blocks B. subtilis Sfp PPTase activity | Q9F4F7 | Biochemical Sfp PPTase activity, qHTS | Potency, µM, for the others: largest response in the series, negative = inhibition, hits mostly inhibitors | 3.5% of 310,000 active;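 note: the enzyme is Sfp with the accession as filed and its product quenches rhodamine fluorescence; 0% = enzyme reaction without inhibitor and -100% = no enzyme wells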
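With Hepes-Na pH 7.6 buffer containing 10 mM MgCl2, Sfp (15 nM) modified BHQ-2-YbbR (12.5 uM) using rhodamine-CoA (5 uM). Two reads 30 minutes apart at 525/598 nm yielded each well's rate.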
G9a inh: G9a (human) methyltransferase inhibition; Q96KQ7; G9a H3K9 monomethylation, AlphaScreen, 2 h; Potency, µM (highest dose often 102 µM), without a hit: at the top dose activity, negative = inhibition, usual class: inhibitors; 8.8% of 350,000 active; AID 504332; note: % is set by controls: 0 for no effect and ±100 for the full control effect; nearly all actives have a fitted effect of over 75% in size
Target sequence (Q96KQ7 913-1193 limits assumed): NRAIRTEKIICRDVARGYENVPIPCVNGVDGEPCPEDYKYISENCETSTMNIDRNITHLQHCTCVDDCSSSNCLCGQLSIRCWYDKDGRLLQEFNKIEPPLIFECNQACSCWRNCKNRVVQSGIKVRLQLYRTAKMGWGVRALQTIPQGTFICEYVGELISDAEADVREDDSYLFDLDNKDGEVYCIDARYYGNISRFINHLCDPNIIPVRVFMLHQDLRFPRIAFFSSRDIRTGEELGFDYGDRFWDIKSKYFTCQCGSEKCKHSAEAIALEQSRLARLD
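Signal arises when biotinylated H3K9 peptide, once monomethylated, bridges streptavidin donor and antibody-captured acceptor beads. Enzyme at 20 nM was preincubated 15 min with test compounds; peptide 500 nM and SAM 20 uM then reacted for 2 h.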
HP1b chromo inh: HP1-beta chromodomain-methylated histone interaction inhibition | P83916 | AlphaScreen HP1-beta / biotin-H3K9me3 peptide binding | Potency, µM (highest dose often 114 µM), for inactives: at the top dose activity change, negative = inhibition, most hits filed as inhibitors | 0.56% of 390,000 active; note: nearly all actives have a fitted effect of over 70% in size
Target sequence (P83916 whole entry, looked up): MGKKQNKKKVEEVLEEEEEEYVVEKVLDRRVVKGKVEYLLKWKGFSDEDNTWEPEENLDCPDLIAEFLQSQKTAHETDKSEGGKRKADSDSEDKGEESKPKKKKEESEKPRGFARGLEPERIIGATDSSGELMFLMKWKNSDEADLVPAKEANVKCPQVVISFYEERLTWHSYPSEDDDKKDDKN
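HP1-beta protein (50 nM final) preincubated 30 min at room temperature with biotinylated H3(1-18)K9me3 peptide (50 nM) in PBS pH 7.4, 0.01% Tween-20, then compound added for 30 min. AlphaScreen streptavidin donor/nickel chelate acceptor beads (10 ug/mL final), 30 min dark, luminescence read.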
BAZ2B block: inhibitors of human BAZ2B bromodomain | Q9UIF8 | AlphaScreen BAZ2B-H3K14Ac peptide displacement | Potency, µM (doses to about 114 µM), without a hit: at the top dose activity change, negative = inhibition, most hits filed as inhibitors | 4.4% of 360,000 active; note: % is set by controls: 0 for no effect and ±100 for the full control effect; nearly all actives have a fitted effect of over 60% in size
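Compounds, titrated to a top concentration of 110 uM, were incubated 30 min at room temperature with preformed BAZ2B/acetyl-K14 H3 peptide complex (50 nM each). Proximity signal was measured by AlphaScreen after 20 min with beads.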
L3MBTL1 block: blocks human L3MBTL1; Q9Y468; Potency, µM (top dose mostly 57.1 µM), for inactives: at the highest dose activity, negative = inhibition, hits mostly inhibitors; AlphaScreen L3MBTL1–H3K9me1 peptide binding; 0.66% of 230,000 active; note: % is set by controls: 0 for no effect and ±100 for the full control effect; nearly all actives have a fitted effect of over 60% in size
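AlphaScreen proximity signal between nickel-chelate acceptor and streptavidin donor beads (final 10 ug/mL) reports binding of 50 nM L3MBTL1 to 75 nM biotin-H3 K9me1 peptide; complex incubated with compounds 30 min at room temperature; cefsulodin titration as control.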
JMJD2A Tudor: inhibitors of human JMJD2A Tudor domain | O75164 | AlphaScreen JMJD2A-Tudor / H3K4me3 peptide binding | Potency, µM (doses to about 114 µM), without a hit: top-dose activity change, negative = inhibition, usual class: inhibitors | 4.4% of 390,000 active; note: % is set by controls: 0 for no effect and ±100 for the full control effect; nearly all actives have a fitted effect of over 50% in size
Starred values were filed as active, the others as inactive; ? = inconclusive; nt = no result shown; ! = not confirmed by another sample; [ ] = dose if it differs, or a comment. Calls come from the whole dose curve; as a rule, active = well fitted curve in the direction sought with a large enough effect; inconclusive = small, poorly fitted or top-dose-only effect, or another doubt; inactive = no such curve, though single readings can be large; an effect the other way counts as inactive or inconclusive. Potency is the fitted concentration of half-maximal effect.

SMILES | Sfp inh | G9a inh | HP1b chromo inh | BAZ2B block | L3MBTL1 block | JMJD2A Tudor
CCCCN(CCCNC(=O)c1cc(Nc2ccc(OC)cc2)nc2ccccc12)Cc1ccccc1 | nt | 4%[59 µM] | 6% | nt | nt | -18%
COc1cc2c(cc1OC)CN(CC(=O)Nc1ccc(F)cc1)C(C(=O)O)C2 (stereo unspecified) | ? | ? | 33% | 79µM* | nt | -30%
COc1ccccc1NS(=O)(=O)c1ccc(Cl)c(NC(=O)C(C)N2C(=O)c3ccccc3C2=O)c1 (stereo unspecified) | ? | 50µM* | 13% | -10% | -9% | -13%
CCOc1ccc(NC(=O)CN2CCN(CC(=O)Nc3ccc(OC)cc3OC)CC2)cc1 | 13% | ? | 72% | -11% | nt | -20%
C/C(=N\OC(=O)c1c(-c2c(F)cccc2Cl)noc1C)c1nccs1 | 3% | 16% | 45% | -1% | -2% | 1%
O=C(NC1CCCCC1)NC1CCCCC1 | 13% | -27%[2.33 µM] | nt | nt | nt | nt
C=CCN(CC=C)c1ccc(N2C(=O)C3CCCCC3C2=O)cc1[N+](=O)[O-] (stereo unspecified) | 3% | 22µM* | -17% | ? | nt | ?
O=C(NCC(=O)N(Cc1cccs1)C(C(=O)NC1CCCCC1)c1ccco1)c1ccco1 (stereo unspecified) | -21% | 11%[59 µM] | 25% | 6% | 0%[11.4 µM] | -15%
O=C(C1CCC1)N1CCCc2cc(S(=O)(=O)Nc3ccc(F)cc3)ccc21 | nt | 5%[59 µM] | 18%[57 µM] | 1% | nt | -14%
Cc1ccc2nc(-c3ccc(C)o3)c(Nc3ccc4c(c3)OCO4)n2c1 | nt | nt | 19% | nt | nt | -26%
Cn1c(CN2CCN(CC#N)CC2)c(C#N)c2ccccc21 | -1% | 45µM* | 53% | 0% | nt | -5%
COc1ccc(C2=Nn3c(nnc3-c3cc(OC)ccc3OC)SC2)c(OC)c1 | -21% | nt | nt | nt | nt | 79µM*
CCOC(=O)CN1C(=O)C2(OCCCO2)c2cc(Br)ccc21 | 21% | 15% | 49% | -1% | 2% | 11%
S=C(NCCc1ccccc1)N1CCN(Cc2ccccc2)CC1 | ? | ? | ? | 56µM* | -9% | 4.5µM*
COCCn1nnnc1C(c1ccccc1OC)N1CCN(c2ccccc2)CC1 (stereo unspecified) | 14% | 45µM* | 33% | -24% | 5% | 45µM*
Cc1cccc(C(C)C)c1NC(=O)c1ccc2c(c1)CCN2S(C)(=O)=O | nt | 8%[59 µM] | 49% | 2% | nt | 3%
CCN(CC)CCSc1nc(O)c(-c2ccccc2)c(=O)n1-c1ccccc1 | 16% | 6% | 37% | -17% | -1% | 5%
O=S(=O)(N/N=C/c1cccnc1)c1ccc(Cl)c(Cl)c1 | -1% | 18µM* | 13% | -5% | -3% | -16%
O=C1N=C(N2CCN(c3ccccc3)CC2)S/C1=C/c1cccs1 | -3% | -20%[59 µM] | -1% | -33% | ? | -25%
O=S(=O)(N/N=C1\CC(c2ccccc2)Oc2ccccc21)c1ccccc1 (stereo unspecified) | 19% | 37%[0.501 µM] | 28% | -36%[57.1 µM] | ? | -21%
Cc1ccc(C)c(-n2c(CCC(=O)O)ccc2-c2ccc(Cl)cc2)c1 | nt | 13µM* | -13% | 40µM* | nt | ?
CCN(CC(=O)Nc1c(F)cccc1F)C(=O)C1CC(=O)N(CCc2ccc(OC)c(OC)c2)C1 (stereo unspecified) | nt | 13%[59 µM] | ? | 11% | -1% | -8%
Cc1ccc2nc(SCC(=O)N3CCC(Cc4ccccc4)CC3)nc(=O)n2c1 | nt | ? | -1% | 6% | -18% | -14%
CC(C)(c1ccccc1)c1ccc(OCCCN2CCNCC2)cc1 | 40µM* | 16µM* | ? | 20µM* | -21% | 1.1µM*
O=S(=O)(c1ccc(=S)[nH]c1)N1CCCC1 | nt | nt | -3% | nt | 6% | ?
SMILES | Sfp inh | G9a inh | HP1b chromo inh | BAZ2B block | L3MBTL1 block | JMJD2A Tudor
O=P(OCC1CCCO1)(OCC1CCCO1)OCC1CCCO1 (stereo unspecified) | nt | nt | 27% | nt | nt | -10%
C#CCCOC(=O)N1C2=NC(C(=O)OC)=C(C(=O)OC)[C@@H]3N(CC#CC)c4ccccc4[C@]23C[C@H]1C(=O)OC | 15% | nt | nt | nt | nt | nt
O=C(CCc1ccc(O)c(O)c1)NNC(=S)NCCc1ccccc1 | 1% | -1%[59 µM] | 23% | 3% | -13% | ?
CN(C)CC[C@@H](c1ccc(Br)cc1)c1ccccn1 | 9% | 16µM*! | 28% | nt | nt | -7%
Oc1ccc(Nc2ccc3ccccc3c2)cc1 | nt | nt | ? | nt | nt | 40µM*
Cc1cc(C)cc(NC(=O)Nc2ccc(N3CCCCC3)cc2)c1 | 50µM* | 8.9µM* | 16% | -27% | ? | -21%
CCN(CC)S(=O)(=O)c1ccc(N2CCOCC2)c(NC(=O)CN2C(=O)NC(C)(c3ccccc3)C2=O)c1 (stereo unspecified) | nt | 16µM* | 38% | 6% | -3% | -20%
CC(=O)Nc1ccc(N2C(=O)CC(Sc3nc4ccccc4s3)C2=O)cc1 (stereo unspecified) | -8% | 28µM* | 35% | -32% | -1% | -17%
O=c1[nH]cccc1-c1nc2cc(Cl)ccc2n1Cc1ccccc1 | 13% | 71µM* | 35% | -13% | nt | -18%
O=[S+]([O-])(c1ccc2c(c1)OCCO2)N1CCN([S+](=O)([O-])c2c(F)cc(F)cc2Br)CC1 | nt | nt | nt | nt | nt | -24%
O=C(COc1ncnc2sccc12)N1CCN(c2ccccc2)CC1 | -10% | ? | 50% | -3% | -6% | 17%
Cc1ccc(N2C(=O)CSC23C(=O)N(CC(=O)NCc2ccccc2)c2ccccc23)cc1C (stereo unspecified) | nt | -11%[59 µM] | 7% | 5%[57.1 µM] | nt | -22%
CC(C)CNc1cc(NC2CCCCC2)c2c3c(onc13)-c1ccccc1C2=O | nt | 10µM* | ? | 25µM* | nt | 28µM*
N#CC1=C(S)N(c2ccccc2)C(c2ccc(-c3cc(Cl)ccc3Cl)o2)NC1=O (stereo unspecified) | 28µM* | ? | 4% | 50µM* | -13% | -32%
O=C(CCN1CCCC1)c1cccs1 | -21% | 25µM* | 39% | 25% | -13% | -3%
CCN(C(=O)CSc1nnc(-c2cc3occc3n2C)n1-c1ccccc1C)c1ccccc1 | nt | -17%[59 µM] | 37% | 4% | nt | -6%
Cc1ccc(N=Nc2c(N)[nH]n3c(=O)cc(-c4ccccc4)nc23)cc1 | 7% | ? | ? | 4%[57.1 µM] | 0% | ?

Screening results (PubChem)
